Most compounds without a hit are left out; they make up all but 3.8% or so of the library.
PfM18AAP inh: blocks P. falciparum M18 aspartyl aminopeptidase; recombinant PfM18AAP, H-Glu-NHMec fluorogenic cleavage; inhibition, % at 7.35 µM; 290,000 compounds, 1.2% hits;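 active = inhibition above the campaign mean inhibition over all tested compounds plus 3 SD, cut at about 28% in these data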;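 note: 0% = plate median of test compound wells and 100% = 2 mM ZnCl2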
Pemphigus Ab inh: human desmoglein-3 autoantibody binding inhibition; P32926; DSG3-coupled beads, scFv-anti-DSG3-GFP binding, flow cytometry; hits give low values; binding (percent of control), % at 10 µM; 310,000 compounds, 0.48% hits;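 active = binding more than 3 SD below its plate's average and above zero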;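 note: hits lower antibody fragment binding to DSG3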
PAFAH1B2 inh: PAFAH1B2 (human) inhibition | P68402 | recombinant PAFAH1B2, FP-rhodamine activity probe, fluorescence polarization | inhibition, % at 3.39 µM | 340,000 compounds, 1.2% hits | AID 492953;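 active = inhibition above the mean of all tested compounds plus 3 SD, cut at about 24% in these data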;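 note: 0% = enzyme with DMSO and 100% = wells lacking PAFAH1B2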
Target sequence (P68402 whole entry, looked up): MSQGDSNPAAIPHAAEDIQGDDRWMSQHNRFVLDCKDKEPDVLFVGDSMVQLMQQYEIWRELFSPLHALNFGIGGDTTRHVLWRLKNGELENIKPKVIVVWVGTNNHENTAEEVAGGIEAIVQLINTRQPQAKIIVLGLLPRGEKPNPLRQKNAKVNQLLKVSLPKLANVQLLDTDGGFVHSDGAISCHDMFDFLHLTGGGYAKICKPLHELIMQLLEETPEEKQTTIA
pPAFAH inh: pPAFAH (human) enzyme inhibition. Q13093. recombinant pPAFAH, FP-rhodamine probe fluorescence polarization. inhibition, % at 3.39 µM. 330,000 compounds, 1.5% hits. AID 463082;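 active = inhibition above the mean inhibition across the screen plus 3 SD, cut at about 25% in these data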;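 note: inhibitors block binding of the rhodamine activity-based probe so polarization drops; 0% = enzyme with DMSO and 100% = wells lacking pPAFAH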
Target sequence (Q13093 whole entry, looked up): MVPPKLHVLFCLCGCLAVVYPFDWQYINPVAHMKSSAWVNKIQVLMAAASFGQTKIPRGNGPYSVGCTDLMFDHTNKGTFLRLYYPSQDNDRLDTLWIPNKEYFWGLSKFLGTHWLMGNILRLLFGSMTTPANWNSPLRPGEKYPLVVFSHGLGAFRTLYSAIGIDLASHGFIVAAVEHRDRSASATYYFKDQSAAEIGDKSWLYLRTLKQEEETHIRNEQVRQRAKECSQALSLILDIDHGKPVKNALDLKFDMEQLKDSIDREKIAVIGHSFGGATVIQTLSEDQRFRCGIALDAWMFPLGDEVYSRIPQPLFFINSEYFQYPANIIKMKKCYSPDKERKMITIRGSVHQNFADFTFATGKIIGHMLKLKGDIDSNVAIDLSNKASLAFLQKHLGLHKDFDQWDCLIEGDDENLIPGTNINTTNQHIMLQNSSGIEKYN
PAFAH2 FP inh: inhibitors of human PAFAH2; inhibition, % at 3.39 µM; 340,000 compounds, 0.99% hits; AID 492956; recombinant PAFAH2, FP-rhodamine activity probe, fluorescence polarization; Q99487;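 active = inhibition above the mean over all tested compounds plus 3 SD, cut at about 30% in these data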;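 note: inhibitors block probe labeling of enzyme so polarization drops; 0% = enzyme with DMSO and 100% = wells lacking PAFAH2 protein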
PAFAH1B3 FP inh: inhibitors of human PAFAH1B3; inhibition, % at 3.39 µM; 340,000 compounds, 0.28% hits; recombinant PAFAH1B3, FP-rhodamine probe, fluorescence polarization; AID 492972; Q15102;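 active = inhibition above the screen-wide average of all tested compounds plus 3 SD, cut at about 25% in these data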;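 note: 0% = enzyme with DMSO only and 100% = wells lacking PAFAH1B3 protein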
PAFAH2 FP conf: confirmation of human PAFAH2 inhibitors; shares compounds with PAFAH2 FP inh; inhibition, % at 3.39 µM; 2,300 compounds, 65% hits; recombinant PAFAH2, FP-rhodamine activity probe, fluorescence polarization; AID 493030;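 active = mean inhibition over three repeats above a set limit taken from the earlier primary screen, cut at about 30% in these data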;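 note: inhibitor blocks binding of rhodamine activity probe so polarization falls; 0% = enzyme with DMSO and 100% = wells lacking PAFAH2 protein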
Starred values were filed as active, the others as inactive; ? = inconclusive; nt = not tested or not shown.

SMILES	PfM18AAP inh	Pemphigus Ab inh	PAFAH1B2 inh	pPAFAH inh	PAFAH2 FP inh	PAFAH1B3 FP inh	PAFAH2 FP conf
CC(C)COc1ccc(C(=O)Nc2ccc(NC(=O)c3ccco3)c(Cl)c2)cc1	-25.8	104.4	-0.4	-3.0	-0.7	-1.8	nt
C/C=C/C(=O)OCC(=O)Nc1ccccc1Br	-16.8	97.8	-3.5	3.0	32.8*	19.8	19.8
COc1ccc2c(c1)Cc1c-2cc(Br)c(N)c1Br	nt	102.9	nt	nt	nt	nt	nt
O=C(COC(=O)c1cccs1)Nc1cc(S(=O)(=O)N2CCOCC2)ccc1Cl	-9.1	122.7	2.4	1.2	53.3*	-1.9	38.0*
CC(=O)Oc1ccc2nc(/C=C/c3ccc(C=O)cc3)oc(=O)c2c1	6.0	98.4	7.3	-2.9	3.3	16.0	nt
COc1cccc(NC(=O)COC(=O)C2CC2)c1	nt	107.8	4.3	0.6	68.9*	7.6	56.9*
CC(=O)Nc1ccc(C(=O)OCC(=O)NCc2ccccc2)cc1	-6.1	98.8	2.4	-5.5	55.5*	8.4	45.7*
CC1CCN(S(=O)(=O)c2ccc(S(=O)(=O)N3CCCC3)cc2)CC1	-5.1	94.4	-0.9	4.9	-9.2	-1.1	nt
Cc1ccsc1C(=O)OCc1nc2ccccc2c(=O)[nH]1	4.4	121.9	1.9	2.1	37.6*	8.2	26.3
COc1cccc(NC(=O)COC(=O)c2sccc2C)c1	nt	94.4	1.9	12.3	82.4*	6.9	81.8*
COc1ccccc1NC(=O)CSc1nnc(Cc2cccs2)n1C	nt	106.5	3.3	1.4	66.2*	4.7	0.8
COc1ccc(N2CCN(C(CNC(=O)CC(C)(C)C)c3ccc4c(c3)OCO4)CC2)cc1 (configuration not stated)	3.2	nt	-1.2	4.5	-6.8	4.7	nt
O=[N+]([O-])c1ccccc1N/N=C/c1ccc2c(c1)OCO2	-1.4	92.5	5.3	nt	-0.6	4.3	nt
O=C(COC(=O)C1CC1)Nc1c(Cl)cccc1C(F)(F)F	nt	?	-1.8	3.5	37.6*	-3.6	26.2
CCOC(=O)c1ccc(NC(=O)Nc2nncs2)cc1	nt	95.5	nt	nt	nt	nt	nt
C/C=C/C(=O)OCC(=O)Nc1ccc(OC)c(Cl)c1	-0.1	97.9	-2.9	6.3	38.6*	4.8	29.2
O=C(C[C@@H]1C[C@@H]2c3cc(NS(=O)(=O)c4ccc(F)cc4)ccc3O[C@@H]2[C@@H](CO)O1)NC1CCCCC1	nt	99.9	nt	nt	nt	nt	nt
CC(=O)c1ccc(S(=O)(=O)N2CCN(C(=O)c3ccc(-n4nc(C)c(Cl)c4C)cc3)CC2)cc1	nt	nt	-7.3	-1.9	49.5*	1.8	43.0*
COc1ccc(/C=C/C(=O)OCC(=O)NCc2ccco2)c(OC)c1	0.5	111.8	1.1	12.7	73.5*	-1.3	68.8*
O=C(COC(=O)/C=C/c1ccc2c(c1)OCO2)NCc1ccccc1	nt	106.8	2.4	-4.4	55.2*	6.3	41.8*
COc1ccc(-c2cnn3c(N)c(S(=O)(=O)c4ccccc4)cnc23)cc1	-3.6	99.9	-0.7	3.8	12.4	8.1	nt
CC(=O)Oc1ccc2c(=O)oc(-c3ccccc3)nc2c1	0.9	117.1	-1.6	0.9	40.8*	8.6	40.4*
COc1ccccc1NS(=O)(=O)c1ccc2[nH]c(=O)[nH]c2c1	-1.1	116.4	3.1	5.5	3.5	4.7	nt
CC(=O)Nc1ccc(/C=N/NC(=O)c2cc(-c3ccco3)nc3ccccc23)cc1	-8.8	84.1	-18.8	-8.7	-23.9	-21.3	nt
O=C(NN(Cc1ccccc1)Cc1ccccc1)c1ccccc1	nt	114.9	5.5	nt	2.0	11.8	nt
SMILES	PfM18AAP inh	Pemphigus Ab inh	PAFAH1B2 inh	pPAFAH inh	PAFAH2 FP inh	PAFAH1B3 FP inh	PAFAH2 FP conf
Cc1cc(C)cc(NC(=O)COC(=O)CC2CCCC2)c1	nt	100.6	3.5	23.5	80.3*	4.3	66.2*
COc1ccc(S(=O)(=O)N2CCC(C(=O)N[C@H](C(=O)NCc3ccccc3)C(C)C)CC2)cc1	nt	103.0	nt	nt	nt	nt	nt
CS(=O)(=O)N1c2ccccc2[C@]2(Br)C[C@H]3C(=O)N[C@@H](Cc4ccccc4)C(=O)N3[C@H]12	nt	95.4	4.3	-1.6	-1.4	0.3	nt
O=C(c1ccccc1)N1CCN(C(=O)c2ccccc2)c2ccccc21	nt	91.2	-0.7	nt	-0.5	9.3	nt
O=C(N=C1SC2CS(=O)(=O)CC2N1c1ccc(Br)cc1)C1CCCO1 (configuration not stated)	-1.0	106.1	0.8	7.4	5.5	3.4	nt
O=C(NCCc1ccc(C(F)(F)F)cc1)C1CCC(=O)N(CCCc2ccccc2)C1 (configuration not stated)	4.8	nt	10.8	11.6	53.0*	0.9	53.4*
O=S1(=O)CCC(=Nc2ccc(Cl)cc2)c2ccsc21	-1.2	100.9	1.6	2.8	6.4	10.2	nt
COc1cc(OC)c(C(=O)OCC(=O)NC2CCCCCCC2)cc1OC	nt	nt	2.7	13.5	74.7*	10.3	82.6*
CN(NC1OC(=O)c2ccccc21)c1ccc(Cl)cc1[N+](=O)[O-] (configuration not stated)	-5.4	nt	0.8	3.4	0.7	15.0	nt
Cc1[nH]c2ccccc2c1C(C#N)(C#N)C1C(=O)c2ccccc2C1=O	7.5	103.7	8.6	12.6	31.0*	8.3	28.0
COc1ccc(Cl)cc1NC(=O)COC(=O)c1cc(C)oc1C	nt	108.8	10.1	5.6	-1.7	4.5	nt
C/C=C/C(=O)OCC(=O)Nc1cccc(Br)c1	-6.3	96.8	1.2	5.5	81.9*	1.6	73.0*
COC(=O)c1c(NC(=S)NNC(=O)c2ccc(Cl)s2)sc(C(=O)N(C)C)c1C	15.4	100.4	3.2	9.6	50.5*	5.2	40.9*
CCC(C)(C)NC(=O)C(c1ccc(C)cc1)N(CCN1CCOCC1)C(=O)CNC(=O)c1cccs1 (configuration not stated)	-2.1	95.5	-0.2	-1.3	6.1	4.3	nt
O=C(NCCc1ccc(C(F)(F)F)cc1)C1CCC(=O)N(CCc2cccc(F)c2)C1 (configuration not stated)	1.7	99.3	10.6	2.2	0.0	0.7	nt
CCc1cc2c(=O)oc(-c3ccc(F)cc3)nc2s1	1.5	122.0	-5.7	13.5	81.6*	-2.3	83.8*
O=C(Nc1ccc(Cl)cc1)c1nc[nH]c1C(=O)NCCCCNC(=O)c1[nH]cnc1C(=O)Nc1ccc(Cl)cc1	nt	96.1	-13.8	-4.2	-51.4	-6.2	nt
O=C(COC(=O)/C=C/c1ccc(OC(F)F)cc1)NCc1cccs1	-0.5	101.1	3.3	7.5	46.3*	4.6	40.8*

Bioassay records from PubChem BioAssay.
